Measured values: PubChem BioAssay (NCI)
This is part of a sample that, as a whole, favours compounds with a hit. Of some 83,000 tested, about 20% had one in any assay.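 The test compound was applied at a single concentration to cells in 96-well plates for 48 hours, and percent growth was recorded.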 Unmarked numbers belong to inactive results. Active and inactive are the calls of the source. The calls were made as follows: active = growth percent below 10; inactive = the rest.

What was measured:
Test in all cases: NCI-60 one-dose screen, 48 h (100 = growth as untreated, 0 = no growth, -100 = all killed)
Conditions in all cases: 10 µM unless noted
[1] = tested on: NCI-H23 lung
[2] = tested on: NCI-H226 lung
[3] = tested on: NCI-H322M lung
[4] = tested on: HOP-62 NSCLC
[5] = tested on: NCI-H460 lung
[6] = tested on: HOP-92 NSCLC
[7] = tested on: NCI-H522 lung
[8] = tested on: A549/ATCC NSCLC
[9] = tested on: 786-0 renal
[10] = tested on: COLO 205 colon

| Structure (SMILES) | growth [1] | growth [2] | growth [3] | growth [4] | growth [5] | growth [6] | growth [7] | growth [8] | growth [9] | growth [10] |
| --- | --- | --- | --- | --- | --- | --- | --- | --- | --- | --- |
| CC[C@H](Nc1nc(N)nc(C)c1C#N)c1nc2cccc(NCCCCCC(=O)NO)c2c(=O)n1-c1ccccc1 | 73.3% | 75% | 75.9% | 66.2% | 77% | 27.2% | 53.2% | 79.3% | 27.5% | 86.2% |
| COc1ccc(C2CC(c3ccc(Nc4nc(Nc5ccc(F)cc5)nc(Nc5ccc(F)cc5)n4)cc3)=NN2C(C)=O)cc1 (stereo not given) | 75.7% | 106% | 87.5% | 96.7% | 101% | -13.6% (active) | 83.1% | 82.5% | 82% | 111% |
| N#Cc1c(Nc2ccc(F)cc2)n[nH]c1-c1cccs1 | 85.2% | 88.9% | 102% | 110% | 107% | 87.5% | 97.1% | 115% | 98.3% | 128% |
| O=C(OC[C@@H]1CO1)c1cccc2c(=O)c3ccccc3[nH]c12 | -58.5% (active) | -24.6% (active) | -13% (active) | -26% (active) | -21.8% (active) | -25.5% (active) | -49.9% (active) | -20% (active) | -8.54% (active) | -37.3% (active) |
| Cc1ncc(C(=O)Nc2ccc(CN3CCN(C)CC3)c(C(F)(F)F)c2)cc1C#Cc1cnc(N)c2cnccc12 | 9.05% (active) | 12.1% | 14.8% | -21.8% (active) | -53.9% (active) | 34.2% | -0.528% (active) | 13.3% | 14% | -27% (active) |
| COP(=O)(OC)c1nnn(-c2cccc([N+](=O)[O-])c2)c1C | 107% | 120% | 114% | 110% | 104% | 119% | 90.3% | 111% | 103% | 122% |
| CCN(CC)S(=O)(=O)c1ccc(S(=O)(=O)N2CCC[C@@H](C(=O)N3CCN(C(=O)OC(C)(C)C)CC3)C2)cc1 | 53.6% | 77.9% | 88.5% | 66.1% | 73.4% | 74.9% | 68.4% | 67.7% | 92.8% | 108% |
| COc1ccc(C/C(C)=C(\c2ccc(O)cc2)c2ccc(OCCN3CCCC3)cc2)cc1 | 105% | 113% | 99.2% | 102% | 113% | 104% | 97.5% | 98% | 100% | 111% |
| CN(C)c1ccc(/C=C/C(=O)c2ccccc2)cc1 | 97.8% | 99.9% | 98.4% | 81% | 105% | 88% | 60.3% | 65.4% | 88.8% | 93.7% |
| O=C(/C=C/C12c3ccccc3C(c3ccccc31)C1C(=O)NC(=O)C12)c1ccc(F)cc1 (stereo not given) | 9.23% (active) | 36.9% | -4.89% (active) | -45.3% (active) | 2.15% (active) | -30.9% (active) | 2.09% (active) | 10.6% | -9.86% (active) | -45.4% (active) |
| COc1cc(C(=O)c2c(N)ncn2-c2ccccc2)cc(OC)c1OC | 101% | 84% | 104% | 77.1% | 106% | 96.2% | 50.5% | 106% | 88.7% | 97.4% |
| O=C(CCCCl)NNc1nccc(Nc2ccc(S(=O)(=O)Nc3ccncc3)cc2)n1 | 99.3% | 104% | 102% | 94.6% | 109% | 98.5% | 99.7% | 96.6% | 95.2% | 111% |
| COc1ccc(/C(C)=C(\c2ccc(OCCN3CCCCCC3)cc2)c2ccc(OC(=O)c3ccccc3)cc2)cc1 | 52.2% | 75.3% | 80.5% | 75.7% | 10.2% | 54.4% | 68.3% | 41.1% | 27.5% | 12.4% |
